In PubChem BioAssay (NCATS):
Inconclusive results are not listed. Activity calls are given as the source filed them. Unless noted, calls come from the whole dose curve; as a rule, active = well fitted curve in either direction with a large enough effect (not every such curve was filed as active); inconclusive = small, poorly fitted or top-dose-only effect, or another doubt; inactive = flat fitted curve, though single readings scatter.

Experiments:
[1] = molecular target: Lysosomal acid glucosylceramidase (Homo sapiens) (UniProt P04062); assay: Glucocerebrosidase-p2 (AID 348; in the data active = potency below about 10 µM; note: potency is the fitted concentration of half-maximal effect); settings: purified GBA, blue fluorogenic substrate, 40 min
Procedure, shortened: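 Normal human glucocerebrosidase (0.2 nM) with blue fluorogenic substrate (80 uM final) in citrate/phosphate pH 5.9 with 10mM sodium taurocholate, 0.01% tween-20; 40 min RT, NaOH/glycine stop; fluorescence Ex 365/Em 440; AC50 from a titration from 0.6 nM upwards.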

[2] = AP1 Signaling Pathway (AID 357); settings: ME-180 AP-1-bla reporter, EGF-induced, beta-lactamase ratio, 5 h; at 7.69 µM (top of the series) unless noted;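 note: ME-180 reporter cells stimulated with EGF at its EC50 level; % is set by controls: 0 for no effect and ±100 for the full control effect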
Procedure, shortened: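 AP-1-bla ME-180 cells, Opti-MEM + 0.5% dialyzed FBS, plated overnight 37 °C. Cpd titration + EC50 EGF, 5 h 37 °C. CCF4 2.5 h RT; ex 405, em 460/530 ratio → %activity, AC50.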

[3] = NFAT Signaling Pathway (AID 444); settings: Jurkat NFAT-bla M1, carbachol, beta-lactamase ratio, 5 h; at 7.69 µM (top of the series) unless noted;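 note: carbachol stimulus at about its EC50 of 1 µM final; % is set by controls: 0 for no effect and ±100 for the full control effect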
Procedure, shortened: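 Jurkat cells carrying an NFAT-driven β-lactamase reporter and co-transfected muscarinic M1 receptor were treated with compound plus carbachol (1 uM final, an EC50 level) for 5 h at 37 °C. CCF4 loading followed for 1 h at RT; 460/530 nm ratio gave %activity.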

[4] = Stat Signaling Pathway (AID 446); settings: ME-180 (cervical carcinoma) SIE beta-lactamase reporter, IL-6 stimulated, 5 h; at 7.69 µM (top of the series) unless noted;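 note: ME-180 cervical cancer cells given 40 pM IL-6 alongside compound; SIE-controlled beta-lactamase reporter measured as 460/530 nm FRET emission ratio; % is set by controls: 0 for no effect and ±100 for the full control effect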
Procedure, shortened: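 FRET read-out (405 nm excitation, 460/530 nm emission) of a beta-lactamase reporter under a STAT-inducible element in ME-180 cervical carcinoma cells. Cells with compound receive 40 pM IL-6 for 5 h. Values are normalised to AC90 stimulation and AC90 JAK-inhibitor controls.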

[5] = molecular target: Glucocorticoid receptor (Homo sapiens) (UniProt P04150); assay: GR-GFP Redistribution (AID 450;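 active = compounds whose dose series gives a full or clear partial fitted curve of increased nuclear translocation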; note: potency is the fitted concentration of half-maximal effect); settings: U2OS GR-GFP nuclear translocation, laser cytometry, 2 h
[6] = molecular target: Glucocorticoid receptor (Homo sapiens) (UniProt P04150); assay: GR-EFC Redistribution (AID 451; calls by dose curve; note: potency is the fitted concentration of half-maximal effect); settings: CHO-K1 GR-EFC translocation, beta-gal luminescence, 2 h
Procedure, shortened: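 CHO-K1 cells stably expressing nuclear-localized β-gal enzyme acceptor and GR fused C-terminally to the enzyme donor fragment; ligand-driven nuclear translocation restores β-gal by complementation. Compounds titrated up to 46 uM final, 2 h at 37 °C; luminescence read.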

[7] = molecular target: Mitogen-activated protein kinase 10 (Mus musculus) (UniProt Q61831); assay: JNK3 AlphaScreen Assay (AID 530); settings: JNK3 lysate, c-Jun phosphorylation; series mostly up to 11.4 µM;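 note: kinase came from lysate of stimulated human HepG2 cells; signal reports phosphorylation of biotinylated GST-cJun 1-79 at Ser73 with 10 µM ATP; % is set by controls: 0 for no effect and ±100 for the full control effect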
Procedure, shortened: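 Phosphorylation of biotinylated GST-cJun(1-79) at Ser73 is measured by AlphaScreen proximity luminescence. Enzyme is JNK3 in HepG2 lysates activated with interleukin-1beta and tumor necrosis factor alpha; ATP is 10 uM final.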

[8] = molecular target: 3',5'-cyclic-AMP phosphodiesterase 4B (Homo sapiens) (UniProt Q07343); assay: qHTS Assay for Inhibitors of PDE-IV (AID 607; active = well fitted activation curve with a large enough effect in the main read-out, with a control signal flat, not every such curve was filed as active; note: % of control where 0% means no effect); settings: HEK293 ACTOne CNG channel cells, membrane potential fluorescence; series mostly up to 22.9 µM
Procedure, shortened: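 Cell-based read-out of cAMP via a modified cyclic nucleotide-gated channel and membrane potential dye (535/590 nm) in HEK293 cells expressing PDE4 endogenously. Compounds tested up to 22.9 uM final; 100 uM RO 20-1724 reference.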

[9] = molecular target: ATP-dependent 6-phosphofructokinase (Trypanosoma brucei brucei) (UniProt O15648); assay: qHTS Assay to Find Inhibitors of T. brucei phosphofructokinase: hit validation (AID 492961; active = well fitted curve in the direction sought with a large enough effect; an effect the other way counts as inactive or inconclusive); settings: T. brucei PFK, ADP-Glo luminescence; series mostly up to 51.4 µM
Procedure, shortened: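 PFK 1.25 nM, F6P 0.5 mM, ATP 0.1 mM, MgCl2 5 mM, 0.1 M TEA pH 8.0, Tween20 0.01%, BSA 0.1%; 45 min RT. ADP-Glo two-step detection, luminescence. qHTS titration; curve fitting with curve-class categorization.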

[10] = qHTS profiling for inhibitors of Plasmodium falciparum proliferation (AID 504749; active = well fitted curve in the direction sought with a large enough effect; an effect the other way counts as inactive or inconclusive;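 note: 0% = DMSO vehicle and full inhibition = artemisinin control; nearly all actives have a fitted effect of over 60% in size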); settings: P. falciparum in erythrocytes, SYBR Green DNA, 72 h, at 28.7 µM (top of the series)
Procedure, shortened: (§1)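 Quantitative HTS: compounds pinned into medium, infected erythrocytes added (0.3% parasitemia, 2.5% hematocrit), 72 h culture at 37 C under 5% CO2. Saponin/Triton lysis with SYBR Green I, overnight RT, then fluorescence read.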

AS120 = assay: as above; settings: P. falciparum in erythrocytes, SYBR Green DNA, 72 h; series mostly up to 28.7 µM
Procedure, shortened: as §1

ATS189 = assay: as above; settings: P. falciparum in erythrocytes, SYBR Green DNA, 72 h; series mostly up to 28.7 µM
Procedure, shortened: as §1

CP185 = assay: as above; settings: P. falciparum in erythrocytes, SYBR Green DNA, 72 h; series mostly up to 28.7 µM
Procedure, shortened: as §1

CP191 = assay: as above; settings: P. falciparum in erythrocytes, SYBR Green DNA, 72 h; series mostly up to 28.7 µM
Procedure, shortened: as §1

DIV30 = assay: as above; settings: P. falciparum in erythrocytes, SYBR Green DNA, 72 h; series mostly up to 28.7 µM
Procedure, shortened: as §1

HB3 = assay: as above; settings: P. falciparum in erythrocytes, SYBR Green DNA, 72 h; series mostly up to 28.7 µM
Procedure, shortened: as §1

TAB113 = assay: as above; settings: P. falciparum in erythrocytes, SYBR Green DNA, 72 h; series mostly up to 28.7 µM
Procedure, shortened: as §1

W2 = assay: as above; settings: P. falciparum in erythrocytes, SYBR Green DNA, 72 h; series mostly up to 28.7 µM
Procedure, shortened: as §1

[11] = molecular target: Cytochrome P450 1A2 (Homo sapiens) (UniProt P05177); assay: p450-cyp1a2 (AID 410; calls by dose curve; note: potency is the fitted concentration of half-maximal effect;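 for activity change, negative = inhibition: -100% = full effect of reference inhibitor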); settings: recombinant CYP1A2, luciferin-ME demethylation, luminescence; series mostly up to 11.4 µM
Procedure, shortened: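 Luminescent demethylation readout: Luciferin-ME (100uM, equal to Km) turned over by 20nM CYP1A2 for 60 min at room temperature after NADPH regeneration addition, following 10 min compound preincubation. Normalization used 57 uM furafylline as full inhibition.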

[12] = molecular target: Cytochrome P450 3A4 (Homo sapiens) (UniProt P08684); assay: qHTS Assay for Activators of Cytochrome P450 3A4 (AID 885; active = well fitted curve in the direction sought with a large enough effect; an effect the other way counts as inactive or inconclusive; note: nearly all actives have a fitted effect of over 65% in size); settings: recombinant CYP3A4, Luciferin-PPXE luminescence, 60 min; series mostly up to 11.4 µM
Procedure, shortened: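 Luminescent readout of luciferin formed from 25 uM Luciferin-PPXE (KM level) by 20 nM CYP3A4 in 200 mM KPO4, with 60 min NADPH-driven reaction at room temperature after 10 min compound exposure. Ketoconazole (57 uM) defined 100% inhibition.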

Chain of Lysosomal acid glucosylceramidase (Homo sapiens) (P04062 whole entry, looked up): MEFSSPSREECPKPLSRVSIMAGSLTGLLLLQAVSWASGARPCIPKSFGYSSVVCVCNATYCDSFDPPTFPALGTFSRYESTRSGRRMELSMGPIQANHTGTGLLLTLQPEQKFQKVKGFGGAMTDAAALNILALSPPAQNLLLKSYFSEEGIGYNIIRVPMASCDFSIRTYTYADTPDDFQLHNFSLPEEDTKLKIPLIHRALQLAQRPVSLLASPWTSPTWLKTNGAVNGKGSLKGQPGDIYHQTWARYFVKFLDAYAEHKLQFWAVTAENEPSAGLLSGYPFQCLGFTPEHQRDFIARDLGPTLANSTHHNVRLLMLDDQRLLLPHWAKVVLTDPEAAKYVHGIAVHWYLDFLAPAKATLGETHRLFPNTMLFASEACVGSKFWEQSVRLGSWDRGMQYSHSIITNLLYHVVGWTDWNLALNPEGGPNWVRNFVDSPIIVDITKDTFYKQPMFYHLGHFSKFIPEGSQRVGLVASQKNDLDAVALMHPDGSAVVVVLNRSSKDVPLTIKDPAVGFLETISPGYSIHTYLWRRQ
Chain of Cytochrome P450 1A2 (Homo sapiens) (P05177 whole entry, looked up): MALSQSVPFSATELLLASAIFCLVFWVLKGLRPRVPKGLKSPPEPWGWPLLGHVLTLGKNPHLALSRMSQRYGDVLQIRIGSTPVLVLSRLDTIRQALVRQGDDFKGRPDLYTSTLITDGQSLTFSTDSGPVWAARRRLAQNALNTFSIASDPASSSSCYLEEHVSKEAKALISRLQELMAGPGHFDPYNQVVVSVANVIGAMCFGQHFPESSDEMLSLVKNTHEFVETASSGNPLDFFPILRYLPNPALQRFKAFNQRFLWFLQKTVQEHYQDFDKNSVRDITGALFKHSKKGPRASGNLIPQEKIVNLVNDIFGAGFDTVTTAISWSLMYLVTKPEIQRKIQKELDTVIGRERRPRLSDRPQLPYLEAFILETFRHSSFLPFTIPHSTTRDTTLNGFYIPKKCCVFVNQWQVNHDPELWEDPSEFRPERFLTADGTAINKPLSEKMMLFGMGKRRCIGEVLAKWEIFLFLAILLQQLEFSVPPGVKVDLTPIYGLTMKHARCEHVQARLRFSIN
Chain of Glucocorticoid receptor (Homo sapiens) (P04150 whole entry, looked up, the tested form may be a part): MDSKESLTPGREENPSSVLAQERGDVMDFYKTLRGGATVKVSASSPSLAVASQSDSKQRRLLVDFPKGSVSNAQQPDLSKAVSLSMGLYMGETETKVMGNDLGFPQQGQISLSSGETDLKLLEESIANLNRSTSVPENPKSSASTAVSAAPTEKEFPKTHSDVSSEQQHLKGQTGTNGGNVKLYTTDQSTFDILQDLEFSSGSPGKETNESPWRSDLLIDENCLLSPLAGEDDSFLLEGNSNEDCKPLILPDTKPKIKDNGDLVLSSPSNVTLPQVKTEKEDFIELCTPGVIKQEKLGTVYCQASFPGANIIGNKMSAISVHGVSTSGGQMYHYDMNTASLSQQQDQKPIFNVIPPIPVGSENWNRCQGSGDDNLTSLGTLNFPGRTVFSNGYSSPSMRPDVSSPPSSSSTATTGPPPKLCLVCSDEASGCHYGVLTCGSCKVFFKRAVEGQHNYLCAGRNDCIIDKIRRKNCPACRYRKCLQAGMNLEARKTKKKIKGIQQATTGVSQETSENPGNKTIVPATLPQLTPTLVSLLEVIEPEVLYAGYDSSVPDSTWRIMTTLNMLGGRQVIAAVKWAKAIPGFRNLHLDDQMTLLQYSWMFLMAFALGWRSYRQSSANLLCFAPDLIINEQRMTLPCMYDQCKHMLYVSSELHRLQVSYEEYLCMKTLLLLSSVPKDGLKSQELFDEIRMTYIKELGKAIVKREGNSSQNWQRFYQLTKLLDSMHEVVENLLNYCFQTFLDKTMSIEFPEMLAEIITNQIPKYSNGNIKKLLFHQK
Chain of 3',5'-cyclic-AMP phosphodiesterase 4B (Homo sapiens) (Q07343 whole entry, looked up): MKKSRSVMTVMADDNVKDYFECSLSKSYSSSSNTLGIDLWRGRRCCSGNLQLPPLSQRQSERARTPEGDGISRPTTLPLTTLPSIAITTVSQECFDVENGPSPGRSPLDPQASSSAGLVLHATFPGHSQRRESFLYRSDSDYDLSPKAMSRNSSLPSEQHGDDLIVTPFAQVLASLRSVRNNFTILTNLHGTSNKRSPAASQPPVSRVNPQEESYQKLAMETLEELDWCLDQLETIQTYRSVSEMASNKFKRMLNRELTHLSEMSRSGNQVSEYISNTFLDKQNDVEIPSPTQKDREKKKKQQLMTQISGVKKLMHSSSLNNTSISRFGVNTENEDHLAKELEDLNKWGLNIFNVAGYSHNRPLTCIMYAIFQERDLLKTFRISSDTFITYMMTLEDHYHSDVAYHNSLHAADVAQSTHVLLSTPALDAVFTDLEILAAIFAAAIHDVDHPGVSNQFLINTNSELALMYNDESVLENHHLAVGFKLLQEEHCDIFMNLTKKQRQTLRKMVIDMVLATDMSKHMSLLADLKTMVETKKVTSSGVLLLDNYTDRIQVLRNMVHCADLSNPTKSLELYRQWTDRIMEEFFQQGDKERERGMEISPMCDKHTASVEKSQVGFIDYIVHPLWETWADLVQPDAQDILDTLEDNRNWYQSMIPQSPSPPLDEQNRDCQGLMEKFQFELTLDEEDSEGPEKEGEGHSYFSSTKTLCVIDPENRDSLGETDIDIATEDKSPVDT
Chain of Cytochrome P450 3A4 (Homo sapiens) (P08684 whole entry, looked up): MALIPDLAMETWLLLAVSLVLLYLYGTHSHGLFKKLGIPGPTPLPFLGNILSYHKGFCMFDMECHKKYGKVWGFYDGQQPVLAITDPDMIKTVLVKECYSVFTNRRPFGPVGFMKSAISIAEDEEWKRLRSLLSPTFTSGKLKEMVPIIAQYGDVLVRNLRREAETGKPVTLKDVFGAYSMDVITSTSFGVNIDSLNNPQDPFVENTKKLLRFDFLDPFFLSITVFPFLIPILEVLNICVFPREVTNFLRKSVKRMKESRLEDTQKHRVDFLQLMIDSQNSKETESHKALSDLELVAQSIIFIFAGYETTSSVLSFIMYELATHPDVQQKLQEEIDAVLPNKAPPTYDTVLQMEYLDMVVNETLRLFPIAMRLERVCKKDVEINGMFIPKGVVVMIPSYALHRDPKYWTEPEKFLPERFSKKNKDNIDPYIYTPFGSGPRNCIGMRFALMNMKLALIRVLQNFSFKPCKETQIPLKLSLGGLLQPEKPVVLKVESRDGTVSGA
Chain of ATP-dependent 6-phosphofructokinase (Trypanosoma brucei brucei) (O15648 whole entry, looked up): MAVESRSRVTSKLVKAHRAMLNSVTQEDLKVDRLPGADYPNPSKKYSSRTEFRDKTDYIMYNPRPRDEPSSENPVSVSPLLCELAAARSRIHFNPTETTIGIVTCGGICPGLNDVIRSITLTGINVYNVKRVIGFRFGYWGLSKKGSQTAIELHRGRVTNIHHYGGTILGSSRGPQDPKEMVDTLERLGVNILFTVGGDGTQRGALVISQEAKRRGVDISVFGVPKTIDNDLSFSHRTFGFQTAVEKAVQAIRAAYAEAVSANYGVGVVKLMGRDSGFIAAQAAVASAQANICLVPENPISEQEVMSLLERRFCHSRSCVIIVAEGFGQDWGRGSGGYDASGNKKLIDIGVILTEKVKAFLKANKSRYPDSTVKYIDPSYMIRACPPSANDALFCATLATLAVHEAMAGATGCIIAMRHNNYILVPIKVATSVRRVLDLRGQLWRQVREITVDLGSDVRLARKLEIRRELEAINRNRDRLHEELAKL

CC1(C)S[C@@H]2[C@H](NC(=O)Cc3ccccc3)C(=O)N2[C@@H]1C(=O)O
inactive: Potency [1] > 11.4 µM | activity change, negative = inhibition [2] 11.5% | activity change, negative = inhibition [3] 4.82% | activity, negative = inhibition [4] -4.4% | Potency [5] > 46 µM | Potency [6] > 9.22 µM | Potency [7] | Potency [8] | outcome [9] | activity, negative = inhibition ([10]; parasite line A) 2.23% | activity, negative = inhibition ([10]; parasite line B) 9.91% | Potency (AS120) | Potency (ATS189) | Potency (CP185) | Potency (CP191) | Potency (DIV30) | Potency (HB3) | Potency (TAB113) | Potency (W2)

Cn1c(=O)c2c(ncn2CCSS(=O)(=O)O)n(C)c1=O
inactive: Potency [1] > 11.4 µM | activity change, negative = inhibition [2] -0.109% | activity change, negative = inhibition [3] 18.1% | activity, negative = inhibition [4] -2.16% | Potency [5] > 46 µM | Potency [6] > 9.22 µM | Potency [7] | Potency [8]

O=C(O)Cc1[nH]cnc1C(=O)O
inactive: Potency [1] > 11.4 µM | activity change, negative = inhibition [2] -11% | activity change, negative = inhibition [3] 7.88% | activity, negative = inhibition [4] -3.92% | Potency [5] > 46 µM | Potency [6] > 9.22 µM

CSc1cccc(NC(=O)OC2CCCCCCCCCCC2)c1
active: Potency [11] 5.01 µM
inactive: Potency [1] > 11.4 µM | activity change, negative = inhibition [2] 8.21% | Potency [5] > 46 µM | Potency [6] > 9.22 µM | Potency [7] | Potency [8] | Potency [12]

CC1(CC(=O)O)O[C@H]2CCCCC[C@H]2O1 (stereo partly specified) (tested in a mixture with another compound)
inactive: Potency [1] > 11.4 µM | activity change, negative = inhibition [2] 8.96% | Potency [11] | Potency [5] > 46 µM | Potency [6] > 9.22 µM | Potency [7] | Potency [8] | Potency [12]

COc1ccc(C(=O)CCN(C)C)c2ccccc12
active: Potency [11] 1.58 µM
inactive: Potency [1] > 11.4 µM | activity change, negative = inhibition [2] -15.5% | Potency [5] > 46 µM | Potency [6] > 9.22 µM | Potency [7] | Potency [8] | Potency [12]

CC1(C)S[C@@H]2[C@H](NC(=O)C3(N)CCCCC3)C(=O)N2[C@@H]1C(=O)O
inactive: Potency [1] > 11.4 µM | activity change, negative = inhibition [2] -5.88% | activity change, negative = inhibition [3] 9.48% | activity, negative = inhibition [4] 0.508% | Potency [5] > 46 µM | Potency [6] > 9.22 µM | Potency [7]

Nc1nc(N)nc(CC(=O)O)n1
inactive: Potency [1] > 11.4 µM | activity change, negative = inhibition [2] 5.1% | activity change, negative = inhibition [3] 15.8% | activity, negative = inhibition [4] 0.411% | Potency [5] > 46 µM | Potency [6] > 9.22 µM | Potency [7] | Potency [8]

CC(C)(C)n1nc(C2CC2)cc1NC(=O)Nc1ccc(Cl)cc1
inactive: Potency [1] > 11.4 µM | activity change, negative = inhibition [2] -5.76% | activity change, negative = inhibition [3] 8.66% | activity, negative = inhibition [4] -5.8% | Potency [5] > 46 µM | Potency [6] > 9.22 µM | Potency [7] | Potency [8]

O=C(O)CSc1ccccc1C(=O)O
inactive: Potency [1] > 11.4 µM | activity change, negative = inhibition [2] 9.97% | activity change, negative = inhibition [3] -5.26% | activity, negative = inhibition [4] -2.73% | Potency [5] > 46 µM | Potency [6] > 9.22 µM | Potency [7] | Potency [8]

N[C@@H](CNO)C(=O)O
inactive: Potency [1] > 11.4 µM | activity change, negative = inhibition [2] 7.51% | activity change, negative = inhibition [3] 0.975% | activity, negative = inhibition [4] -9.2% | Potency [5] > 46 µM | Potency [6] > 9.22 µM | Potency [7] | Potency [8]

OCCSCc1cc(Cl)cc(Cl)c1O
inactive: Potency [1] > 11.4 µM | activity change, negative = inhibition [2] -3.03% | activity change, negative = inhibition [3] 14.2% | activity, negative = inhibition [4] 17.5% | Potency [5] > 46 µM | Potency [6] > 9.22 µM | Potency [7] | Potency [8]

C=C(C)CN(CC#N)CC(=C)C
inactive: Potency [1] > 11.4 µM | activity change, negative = inhibition [2] 2.17% | activity change, negative = inhibition [3] 9.57% | activity, negative = inhibition [4] 16.5% | Potency [5] > 46 µM | Potency [6] > 9.22 µM | Potency [7] | Potency [8]

O=C(c1nc2ccc([N+](=O)[O-])cc2[nH]c1=O)[C@@H](O)c1ccc2c(c1)OCO2
inactive: Potency [1] > 11.4 µM | activity change, negative = inhibition [2] -1.57% | activity change, negative = inhibition [3] 2.9% | activity, negative = inhibition [4] 12.9% | Potency [5] > 46 µM | Potency [6] > 9.22 µM | Potency [7] | Potency [8]

NC(=O)/N=C(\N)NC(=O)c1ccccc1
inactive: Potency [1] > 11.4 µM | activity change, negative = inhibition [2] -2.56% | activity change, negative = inhibition [3] 8.99% | activity, negative = inhibition [4] 2.37% | Potency [5] > 46 µM | Potency [6] > 9.22 µM | Potency [7] | Potency [8]

O=C1C(=O)c2ccccc2C(O)=C1Cc1ccccc1
inactive: Potency [1] > 11.4 µM | activity change, negative = inhibition [2] -5.11% | activity change, negative = inhibition [3] 4.13% | activity, negative = inhibition [4] -11.8% | Potency [5] > 46 µM | Potency [6] > 9.22 µM | Potency [7] | Potency [8]
